Measurements as given in PubChem BioAssay AID743148 (Broad Institute, 2013).
Calls of active or inactive are those of the source.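 How the source made its calls: active means fitted half-maximal signal loss reached at or below twice the highest valid dose tested; inconclusive means flat curve with 30 to 70% loss, or a poor fit; inactive means the rest, including signal gain.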

Test: viability loss in HepG2 liver cells – cell-based, CellTiter-Glo luminescence, dry powder, set 4, cytotoxicity control, dose response (AID 743148)
Settings: CellTiter-Glo ATP luminescence, 72 h; series mostly up to 26 µM

| Structure (SMILES) | outcome |
| --- | --- |
| CCN(CC)c1ccc(C2=NNC(=O)CC2C)cc1[N+](=O)[O-] (stereo not drawn) | inactive |
| C[C@@H]1CC(=O)NN=C1c1ccc(C2CCCCC2)cc1 | inactive |
| C[C@@H]1CC(=O)NN=C1c1ccc(-c2cncnc2)cc1 | inactive |
| C[C@@H]1CC(=O)NN=C1c1ccc(F)c(F)c1 | inactive |
| C[C@H]1CC(=O)NN=C1c1ccc(N2CCOCC2)c(F)c1 | inactive |
| C[C@@H]1CC(=O)NN=C1c1ccc(N2CCOCC2)c(F)c1 | inactive |
| CC(=O)Nc1ccc(C2=NNC(=O)C[C@H]2C)cc1[N+](=O)[O-] | inactive |
| C[C@@H]1CC(=O)NN=C1c1ccc(Cl)cc1 | inactive |
| O=C1CN2Cc3c(ccc(Cl)c3Cl)N=C2N1 | inactive |
| Cn1c(NC(=O)c2ccccc2)nc2ccccc21 | inactive |
| CCN1N=C(c2ccc(N(CC)CC)cc2)[C@H](C)CC1=O | inactive |
| C[C@@H]1CC(=O)NN=C1c1ccc(N2CCOCC2)cc1 | inactive |
| COc1cc2c(cc1OC)-c1cc(=Nc3c(C)cc(C)cc3C)n(C)c(=O)n1CC2 | inactive |
